Source: PubChem BioAssay (National Center for Advancing Translational Sciences (NCATS))
GLP1R cytotox: qHTS of GLP-1 Receptor Inverse Agonists: Cytotox Screen; HEK293 cAMP-luciferase reporter cells, luminescence, 24 h; Potency, µM (doses to about 38.3 µM), hits mostly inhibitors; 410,000 compounds, 0.13% hits;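 further: loss of luciferase light is scored as toxicity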
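Compound-treated cells are incubated 24 hr at 37 deg C under 5% CO2 after a 12 hour attachment period, then luciferase detection reagent is added and luminescence is measured following 12 min at room temperature; lowered signal indicates toxicity.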
GLS inhibitor: qHTS for Inhibitors of Glutaminase (GLS); Glutaminase kidney isoform, mitochondrial (Homo sapiens), O94925; GLS enzymatic activity, qHTS titration; Potency, µM (series often up to 45.5 µM), usual class: inhibitors; 410,000 compounds, 0.21% hits; AID 624170, 2012
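Assay buffer: 45 mM KH2PO4 pH 8.2, 0.02% Tween-20. hKGA acts on L-glutamine (1 mM solution added); product glutamate is reported by an oxidase/peroxidase Amplex Red coupling, with fluorescence taken at baseline and 30 min.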
KCNH2 3.1 block: qHTS for Inhibitors of KCHN2 3.1: Mutant qHTS. activity change, % (tested at about 1.8 µM). Potassium voltage-gated channel subfamily H member 2, brain isoform KCNH2 3.1 (human). 340,000 compounds, 0.95% hits. U2OS KCNH2 3.1, thallium flux FluxOr; stronger effect = lower value;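 active means maximum activity change below -70%; inconclusive means maximum activity change from -70% to -50%; inactive means maximum activity change above -50%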;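 further: thallium influx rate constant from kinetic fluorescence after stimulation buffer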
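Measured as rate of thallium-driven FluxOr signal in transduced U2OS cells carrying the 3.1 channel, read kinetically for 2 min upon stimulation; values are rate constants scaled to DMSO control wells.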
GLP1R ag: qHTS of GLP-1 Receptor Agonists; Potency, µM (titrated, usually from 45.6 µM), most hits filed as activators; AID 624172, 2012; HEK293 GLP-1R CRE-luciferase, luminescence, 4-6 h; cells express a hypersensitive GLP-1R form; 380,000 compounds, 0.007% hits
GLP1R inv ag: qHTS of GLP-1 Receptor Inverse Agonists (Inhibition Mode); Glucagon-like peptide 1 receptor (Homo sapiens), P43220; HEK293 GLP-1R CRE-luciferase, luminescence, 24 h; GLP-1R form is constitutively active; Potency, µM (top dose mostly 38.3 µM), hits mostly inhibitors; 410,000 compounds, 1.6% hits; AID 624417, 2012; further: nearly all actives have a fitted effect of over 55% in size
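Stable HEK293 clone (constitutively active GLP-1R + cAMP-response luciferase); 200 cells/uL plated, 12 h pre-culture, compound 24 hr, 37 deg C/5% CO2; detection reagent 12 min RT; luminescence.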
hERG WT inh: qHTS for Inhibitors of KCHN2 3.1: Wildtype qHTS; activity change, % at 1.84 µM; U2OS, BacMam KCNH2, thallium flux FluxOr; stronger effect = lower value; AID 720551, 2013; 340,000 compounds, 0.37% hits; Voltage-gated inwardly rectifying potassium channel KCNH2 (Homo sapiens), Q12809;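 active means maximum activity change below -70%; inconclusive means maximum activity change between -70% and -50%; inactive means maximum activity change above -50%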
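U2OS cells transduced with wild-type KCNH2 virus are loaded with FluxOr dye for 45 min, and thallium flux is measured in kinetic reads before and after stimulation buffer. Rate constants are normalized to DMSO controls.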
A number is an active result. An excerpt weighted towards active compounds, which were near 2.8% of everything screened. Unless noted, the call rests on the fitted dose curve; in most records, active means well fitted curve in the direction sought with a large enough effect; inconclusive means small, poorly fitted or top-dose-only effect, or another doubt; inactive means no such curve, though single readings can be large; an effect the other way counts as inactive or inconclusive.

How did Cc1ccc(Nc2nc(N)nc(CSc3nc4ccccc4s3)n2)cc1 do in these assays?
GLP1R cytotox: inactive; GLS inhibitor: inactive; KCNH2 3.1 block: -72; GLP1R ag: inactive; GLP1R inv ag: inconclusive; hERG WT inh: inactive

How did CO[C@]1(NC(=O)CSCC#N)C(=O)N2C(C(=O)O)=C(CSc3nnnn3C)CS[C@H]21 do in these assays?
GLS inhibitor: inactive; GLP1R ag: inactive

Results for CCCN(CCC)CCCNC(=S)Nc1ccc2nc(N3CCN(C)CC3)cc(C)c2c1 ?
GLP1R cytotox: inconclusive; GLS inhibitor: inactive; KCNH2 3.1 block: -108.8; GLP1R ag: inactive; GLP1R inv ag: inconclusive; hERG WT inh: inactive

What do the screens show for `Cc1cc2n(n1)C(c1cn(-c3ccccc3)nc1C)Nc1ccccc1-2` (centres undefined)?
GLP1R cytotox: inactive; GLS inhibitor: inactive; KCNH2 3.1 block: -136.3; GLP1R ag: inactive; GLP1R inv ag: inactive; hERG WT inh: -125.4

Results for COc1ccc(NC(=O)CN2C(=O)CSc3ccc(S(=O)(=O)N(C)C)cc32)cc1Cl ?
GLP1R cytotox: inactive; GLS inhibitor: inactive; GLP1R inv ag: inactive

Results for COc1cccc(-n2c(SCc3ccc(F)cc3)nc3c([nH]c4ccccc43)c2=O)c1 ?
GLP1R cytotox: inactive; GLS inhibitor: inactive; GLP1R ag: inactive; GLP1R inv ag: 8.9µM

Results for CC1=NN(c2ccc(C(=O)O)c(N)c2)C(=O)C1 ?
GLP1R cytotox: inactive; GLS inhibitor: inconclusive; KCNH2 3.1 block: inactive; GLP1R ag: inactive; GLP1R inv ag: inactive; hERG WT inh: inactive

How did Cc1cc(C)cc(NC(=O)CSc2nc3c(cnn3-c3ccc(F)cc3)c(=O)[nH]2)c1 do in these assays?
GLP1R cytotox: inactive; GLS inhibitor: inactive; GLP1R inv ag: inactive

What do the screens show for `COc1nc(Cl)cn(-c2ccc(C)cc2)c1=O`?
GLP1R cytotox: inactive; GLS inhibitor: inactive; KCNH2 3.1 block: inactive; GLP1R ag: inactive; GLP1R inv ag: inactive; hERG WT inh: inactive

Results for CCOc1cc(-c2nnc(SCC(=O)NCc3ccccc3)nc2-c2ccc(OC)c(OCC)c2)ccc1OC ?
GLP1R cytotox: inconclusive; GLS inhibitor: inactive; GLP1R inv ag: inconclusive

Results for CN[C@H](CC(C)C)C(=O)N[C@H]1C(=O)N[C@@H](CC(N)=O)C(=O)N[C@H]2C(=O)N[C@H]3C(=O)N[C@H](C(=O)N[C@H](C(=O)O)c4cc(O)cc(O)c4-c4cc3ccc4O)[C@H](O)c3ccc(c(Cl)c3)Oc3cc2cc(c3O[C@@H]2OC(CO)[C@@H](O)[C@H](O)[C@H]2O[C@H]2C[C@](C)(N)[C@H](O)[C@H](C)O2)Oc2ccc(cc2Cl)[C@H]1O (some centres undefined) ?
GLS inhibitor: inactive; GLP1R ag: inactive

How did O=C(N/C(=C\c1ccc(Cl)cc1)C(=O)N1CCCCC1)c1ccco1 do in these assays?
GLP1R cytotox: inactive; GLS inhibitor: inactive; KCNH2 3.1 block: inactive; GLP1R ag: inactive; GLP1R inv ag: 10µM; hERG WT inh: inactive

Results for Cc1cccc(NC(=O)CCNS(=O)(=O)c2ccc3c(c2)CCN3C(=O)C2CC2)c1 ?
GLP1R cytotox: inactive; GLS inhibitor: inactive; GLP1R ag: inactive; GLP1R inv ag: inactive

What do the screens show for `Cc1ccc(S(=O)(=O)N2C/C=C\CN(S(=O)(=O)c3ccccc3Br)CC2)cc1`?
GLP1R cytotox: inactive; GLS inhibitor: inactive; KCNH2 3.1 block: inactive; GLP1R ag: inactive; GLP1R inv ag: 10µM; hERG WT inh: inactive

What do the screens show for `Cc1nn(-c2nc3ccccc3[nH]2)c(N)c1-c1ccc(Cl)cc1`?
GLP1R cytotox: inconclusive; GLS inhibitor: inactive; KCNH2 3.1 block: -84; GLP1R ag: inactive; GLP1R inv ag: inconclusive; hERG WT inh: inactive

What do the screens show for `COc1ccc(CN(C)C(=O)CNC(=O)Cc2cccc3ccccc23)c(OC)c1OC`?
GLP1R cytotox: inactive; GLS inhibitor: inactive; KCNH2 3.1 block: inactive; GLP1R ag: inactive; GLP1R inv ag: inactive; hERG WT inh: inactive
